# Target: AMP-activated protein kinase, AMPK (Homo sapiens) (UniProt P54646+O43741+P54619+Q9UGJ0+Q9Y478+Q13131+Q9UGI9)
# Experiment: AMP-dependent Kinase enzyme assay. An in vitro enzyme assay that detects ADP turnover that is directly proportional to AMPK activity. This uses naive AMPK that is activated during the assay with MK-8722
# Assay type: functional
# Parameters: scale not given: direction of the effect not stated beside the values
# Conditions: 30 µM
row,Compound,Percent Effect [%]
1,O=C(NCCCNc1cccnc1)c1ccc2nccn2c1,-8.67
2,Cc1nc2c(c(=O)[nH]1)CN(C(=O)CCC1CCCN(C)C1)C2 (stereo not given),12
3,COCCCS(=O)(=O)N1CCN(Cc2cccn2C)CC1,2.25
4,CCC(C)Oc1ccc(CNCCNS(C)(=O)=O)cc1Cl (stereo not given),5
5,O=C1CN([C@@H]2CC[C@@H](NS(=O)(=O)c3ccccc3F)[C@H]2O)CCN1,-4.46
6,Cc1ccc(-n2cc(C(=O)NCc3nnc4n3CCCCC4)nn2)cc1,5.45
7,CN(Cc1cscn1)Cc1cc2c(cc1Br)OCO2,-7.36
8,Nc1nccc(N2CCC(c3cc(Cc4ccccc4)n[nH]3)CC2)n1,4.14
9,CN(C)Cc1cccc(-c2cccnc2C(=O)NCc2ccco2)c1,20
10,CNC(=O)c1cn2cc(-c3ccc(F)cc3)n(CC=C(C)C)c(=O)c2n1,3.81
11,CCSc1ncc(CN2CCN(c3ccc(C#N)cc3)C(=O)C2)cn1,2.89
12,COc1ccc(CCCN(C)C(=O)c2cc(Cl)c[nH]2)cc1OC,7.77
13,COCCCN1CC2(CCN(C(=O)c3ncc(F)cc3F)CC2)CC1=O,-0.49
14,Cn1c(N2CC[C@H](O)C2)nc2cc(C(N)=O)ccc21,21.4
15,Cc1cnn(C2CCCN(C(=O)c3cc(-c4ccccc4C)n[nH]3)C2)c1 (stereo not given),1.68
16,Cc1noc(CCCC(=O)N2CCNC(=O)C2)n1,-2.32
17,CN(Cc1ccccc1)S(=O)(=O)N1C[C@H](C2CC2)[C@@H](N)C1,-0.41
18,CSC1(CNC(=O)N(C)Cc2sccc2C)CCOCC1,-7.94
19,CN(Cc1cc[nH]n1)C(=O)c1ccc2c(c1)nc(N1CC[C@H](O)C1)n2C,19.9
20,CN(Cc1nc2ccccc2[nH]1)C(=O)CN(C)c1ccccc1,-1.06

row,Compound,Percent Effect [%]
1,COC(=O)c1ccc(NC(=O)CCNCc2ccco2)cc1,2.04
2,Cn1ncc2c1CCCC2NCc1ccc(OCc2cccnc2)cc1 (stereo not given),2.53
3,Cn1cc(S(=O)(=O)N(CC(F)(F)F)C2CC2)cc1C(N)=O,1.54
4,CN(C)CCN(Cc1cccc(F)c1)C(=O)c1ccn(C)c(=O)c1,9.63
5,c1cnn(C2CN(c3nc(-c4ccncc4)nc4c3CCC4)C2)c1,1.13
6,Cc1cc(O)n2nc(C3CCN(C(=O)c4ccccn4)CC3)cc2n1,6.67
7,CN1CCCC(CCC(=O)N2CCc3c(nc(CC4CC4)[nH]c3=O)C2)C1 (stereo not given),10.8
8,CN(Cc1cc(Br)cs1)Cc1nnsc1Cl,15.7
9,COc1ccc(Cl)cc1C(C(=O)O)N1CCSCC1 (stereo not given),3.31
10,CN1CCOC(CNCC(=O)NCCc2ccc3c(c2)OCCO3)C1 (stereo not given),-5.82
11,Cc1ccccc1CCC1CCCN(C(=O)Cc2cc(=O)[nH]c(N)n2)C1 (stereo not given),-3.84
12,O=C(c1cnco1)N1CCC(Cc2cccc3ncccc23)CC1,5.42
13,CC(C)[C@]1(O)CN(C(=O)C2(Cn3cccn3)CC2)C[C@H]1C,-3.27
14,CCS(=O)(=O)Nc1ccc2[nH]c(C3CCC3)nc2c1,-4.1
15,O=C(Nc1ccc2c(c1)C(=O)NC2=O)c1ccc(Cl)s1,-3.34
16,CCC(NC(=O)c1cc(NC(C)=O)ccc1Cl)c1cc(C)ccn1 (stereo not given),2.39
17,CNC(=O)[C@@H](C)NC(=O)c1cc(-c2ccc(F)cc2)c(C)s1,2.33
18,O=C(Cn1cnc2ccsc2c1=O)c1ccc2c(c1)OCCO2,-4.28
19,CC(C)C(CCO)NC(=O)Nc1ccc(-c2csnn2)cc1 (stereo not given),13.2
20,CCOCCC(=O)N(CCC#N)c1ccc(C)c(C)c1,-0.0952
